MITF inh = MITF inhibitors, primary screen, biochemical, AlphaScreen, human; AID 1259374, 2018; AlphaScreen MITF homodimerization, bead proximity signal; inhibition, % at 2.6 µM; 650,000 tested, 0.91% active; in the data active = inhibition above about 50%
TEAD-YAP block = TEAD-YAP interaction inhibition, primary screen, TEAD-YAP interaction inhibitor project, luminescence, HEK-TIYL cells; inhibition, % at 9.12 µM; 640,000 tested, 1.4% active; TEAD-Gal4/YAP UAS-luciferase luminescence; in the data active = inhibition above about 32%
FBW7 act = FBW7 E3 ligase activators, primary screen, biochemical, AlphaScreen, human. AlphaScreen FBW7–phospho-cyclin E peptide binding, activator screen. normalized activity (activation), % at 26.1 µM. 650,000 tested, 0.13% active; in the data active = normalized activity above about 1.9%;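 also: purified mutant Fbw7 with reduced substrate affinity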
GPR151 activ = activators of human GPR151, primary screen, cell-based, PathHunter beta-arrestin, luminescence | G-protein coupled receptor 151 (Homo sapiens), Q8TDV0 | PathHunter beta-arrestin GPR151 cells | 650,000 tested, 1% active | activation, % at 11.2 µM; in the data active = activation above about 4.9%
Target sequence (Q8TDV0 whole entry, looked up): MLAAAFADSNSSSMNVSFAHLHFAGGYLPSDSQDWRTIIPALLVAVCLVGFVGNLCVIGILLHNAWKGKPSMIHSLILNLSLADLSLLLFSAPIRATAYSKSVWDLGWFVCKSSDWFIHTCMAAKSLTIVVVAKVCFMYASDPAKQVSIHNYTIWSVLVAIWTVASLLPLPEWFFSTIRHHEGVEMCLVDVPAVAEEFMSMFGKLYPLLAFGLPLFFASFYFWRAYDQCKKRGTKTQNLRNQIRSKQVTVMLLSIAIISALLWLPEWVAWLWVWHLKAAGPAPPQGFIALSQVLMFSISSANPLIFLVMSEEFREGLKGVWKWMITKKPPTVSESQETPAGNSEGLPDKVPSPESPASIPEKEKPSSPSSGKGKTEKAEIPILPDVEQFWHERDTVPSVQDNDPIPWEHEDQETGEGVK
Hits are given with their value. Most compounds without a hit are left out; they make up all but 3.5% or so of the library.

For O=C(NCCCCNC(=O)c1cccc(F)c1)c1cccc(F)c1 the results were MITF inh inactive, TEAD-YAP block inactive, FBW7 act inactive and GPR151 activ inactive.
For CCN(CC)S(=O)(=O)c1ccc(N/N=C/c2ccc(O)cc2O)nc1 the results were MITF inh inactive, TEAD-YAP block 59.4, FBW7 act inactive and GPR151 activ inactive.
`c1ccc(CN2CCC(N3CCN(Cc4ccc5c(c4)OCO5)CC3)CC2)cc1` gave MITF inh inactive, TEAD-YAP block inactive, FBW7 act inactive and GPR151 activ inactive.
COc1ccc(C2=CC(c3ccc(F)cc3)n3ncnc3N2)cc1 (stereo unspecified) was read as MITF inh inactive, TEAD-YAP block inactive, FBW7 act inactive and GPR151 activ inactive.
COc1ccc(C2CC(=O)NC3=C2C(=O)CC(c2ccc(OC)c(OC)c2)C3)cc1 (stereo unspecified) was read as MITF inh inactive, TEAD-YAP block inactive, FBW7 act inactive and GPR151 activ inactive.
Screening c1cn(-c2ccc(Nc3ncc4ccc(-c5cn[nH]c5)cc4n3)cc2)cn1 returned MITF inh inactive, TEAD-YAP block 96, FBW7 act inactive and GPR151 activ inactive.
CCOC(=O)c1c(N)sc(C(=O)Nc2ccccc2)c1C was read as MITF inh inactive, TEAD-YAP block 32.4, FBW7 act inactive and GPR151 activ inactive.
Screening Cc1cc(C)c(S(=O)(=O)N2CCOCC2)cc1Br returned MITF inh inactive, TEAD-YAP block inactive, FBW7 act inactive and GPR151 activ inactive.
For CCC(=O)Nc1nnc(SCc2cccc(Cl)c2)s1 the results were MITF inh inactive, TEAD-YAP block inactive, FBW7 act inactive and GPR151 activ inactive.
`Cc1cc(NCc2ccccc2)nc(Nc2ccc(N3CCOCC3)cc2)n1` gave MITF inh inactive, TEAD-YAP block 49.4, FBW7 act inactive and GPR151 activ inactive.
For NC1CCC(c2nc3ccccc3[nH]2)CC1 (stereo unspecified) the results were MITF inh inactive, TEAD-YAP block inactive, FBW7 act inactive and GPR151 activ inactive.
`O=C(NCC1CCC2(CCN(Cc3ccc4ncccc4c3)CC2)O1)C1CCCO1` (stereo unspecified) gave MITF inh inactive, TEAD-YAP block inactive, FBW7 act 2.1 and GPR151 activ inactive.
COc1ccccc1CNC(=O)CS(=O)Cc1nc(-c2ccccc2C)oc1C (stereo unspecified) was read as MITF inh inactive, TEAD-YAP block inactive, FBW7 act 2.6 and GPR151 activ inactive.
For Cc1cc(Nc2ccc(N3CCOCC3)cc2)nc(Nc2nc3ccccc3n2C)n1 the results were MITF inh inactive, TEAD-YAP block 42.1, FBW7 act inactive and GPR151 activ inactive.
For Cc1cc(C)n(CCNc2nncc(-c3ccc4c(c3)OCO4)n2)n1 the results were MITF inh inactive, TEAD-YAP block inactive, FBW7 act inactive and GPR151 activ inactive.
COc1ccc(CCNC(=O)C(=O)NCCC(C)C)cc1OC was read as MITF inh inactive, TEAD-YAP block inactive, FBW7 act inactive and GPR151 activ inactive.
CCOC(=O)c1ccc(NC(c2ccc(O)cc2O)P(=O)(OCC)OCC)cc1 (stereo unspecified) was read as MITF inh 52, TEAD-YAP block inactive, FBW7 act inactive and GPR151 activ inactive.
CCOC(=O)c1[nH]c(C)c(C(=O)Nc2cccc(F)c2)c1C was read as MITF inh inactive, TEAD-YAP block 43, FBW7 act inactive and GPR151 activ inactive.
For CC(C)N(CCNc1nc(Nc2cnccn2)nc2c1ncn2-c1ccsc1)C(C)C the results were MITF inh inactive, TEAD-YAP block 38.7, FBW7 act inactive and GPR151 activ inactive.
Cc1cc2nc3cc(N)c(C)cc3cc2cc1N was read as MITF inh inactive, TEAD-YAP block 72.5, FBW7 act inactive and GPR151 activ inactive.
Screening CCC(C)NC(=O)c1c(C)nc2ccccn12 (stereo unspecified) returned MITF inh inactive, TEAD-YAP block inactive, FBW7 act 2.1 and GPR151 activ inactive.
Screening Cc1ccc(CN2CCN3C(=O)[C@@H]([C@H](C)O)NC(=O)[C@H]3C2)c(C)c1 returned MITF inh inactive, TEAD-YAP block inactive, FBW7 act inactive and GPR151 activ inactive.
Screening O=C1CCC/C(=N\NC(=O)C2COc3ccccc3O2)C1 (stereo unspecified) returned MITF inh inactive, TEAD-YAP block inactive, FBW7 act inactive and GPR151 activ inactive.
`COc1ccc(-c2nc3ccccc3[nH]2)cc1` gave MITF inh inactive, TEAD-YAP block 50, FBW7 act inactive and GPR151 activ inactive.
Screening O=C(Nc1ncc([N+](=O)[O-])s1)c1cccnc1 returned MITF inh inactive, TEAD-YAP block inactive, FBW7 act inactive and GPR151 activ inactive.
For Cc1cc(C)nc(SCC(=O)Nc2nc3ccccc3s2)n1 the results were MITF inh inactive, TEAD-YAP block inactive, FBW7 act inactive and GPR151 activ inactive.
Screening O=C(/C=C/c1cccs1)NC(=S)NNC(=O)c1ccccc1O returned MITF inh inactive, TEAD-YAP block 81, FBW7 act inactive and GPR151 activ inactive.
`CCOc1ccc(/C(C)=N/NC(=O)OC(C)(C)C)cc1` gave MITF inh inactive, TEAD-YAP block inactive, FBW7 act inactive and GPR151 activ inactive.
`CC(C(=O)NC1CCCC1)N(Cc1cccs1)C(=O)c1ccc(Cl)nc1` (stereo unspecified) gave MITF inh inactive, TEAD-YAP block inactive, FBW7 act inactive and GPR151 activ inactive.
For O=C(CSc1n[nH]c(-c2ccccc2)n1)Nc1ccccc1Cl the results were MITF inh inactive, TEAD-YAP block inactive, FBW7 act inactive and GPR151 activ inactive.
C=CCn1c(=O)c2c(nc3n(-c4ccccc4C)c(C)cn23)n(C)c1=O was read as MITF inh inactive, TEAD-YAP block inactive, FBW7 act 2.1 and GPR151 activ inactive.
Screening Cc1ccc(-c2cccc3cnc(Nc4ccc(C(=O)NC5CC5)cc4)nc23)cn1 returned MITF inh inactive, TEAD-YAP block 64, FBW7 act inactive and GPR151 activ inactive.
O=C(/C=C\Nc1ccc2c(c1)OCO2)c1ccccc1 was read as MITF inh inactive, TEAD-YAP block 74, FBW7 act inactive and GPR151 activ inactive.
For CCN(Cc1ccncc1)C1CCN(c2ccc(CC(=O)NCc3ccccc3)cc2)CC1 the results were MITF inh inactive, TEAD-YAP block 41, FBW7 act inactive and GPR151 activ inactive.
For CC1=C(C(=O)Nc2ccccc2)C(c2ccc(C(C)C)cc2)n2nnnc2N1 (stereo unspecified) the results were MITF inh inactive, TEAD-YAP block inactive, FBW7 act inactive and GPR151 activ inactive.
For COc1ccc(Cc2cnc(NC(=O)c3ccc(C)cc3)s2)cc1 the results were MITF inh inactive, TEAD-YAP block 49.9, FBW7 act inactive and GPR151 activ inactive.
`COc1ccc(-c2nsc3c(N4CCCC(C)C4)ncnc23)cc1` (stereo unspecified) gave MITF inh inactive, TEAD-YAP block 86, FBW7 act inactive and GPR151 activ inactive.

Screening data (PubChem)
